Experiment [1] concerns the target chimpanzee Androgen Receptor (AR), AR (gene 747460) (UniProt O97775). The experiment can be described thus: NVS_NR_cAR: NovaScreen (NVS) Nuclear Receptor Binding Assay for chimpanzee Androgen Receptor (AR) (AID 2283346).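 Also: radioligand displacement from AR measured by scintillation counting in a cell-free assay; a loss of bound radioligand signal versus DMSO counts as binding.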 A digest of the protocol:
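Radioligand binding to chimpanzee AR expressed in Sf9/Sf21 cells, cell-free, measured 72 h after dosing by lysate-based scintillation counting. Loss of signal vs DMSO; initial duplicate screen at 25 uM, actives retested in concentration series.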

For experiment [2], the target named is rat Thyrotropin Releasing Hormone Receptor (TRH), Trhr (gene 25570) (UniProt Q01717). The experiment can be described thus: NVS_GPCR_rTRH: NovaScreen (NVS) G Protein-Coupled Receptor Assay for rat Thyrotropin Releasing Hormone Receptor (TRH) (AID 2283329).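 Also: hit means lower bound tracer signal versus DMSO baseline.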 In a few lines:
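Rat forebrain membrane prep, radioligand displacement, filter scintillation readout at 4 h. Single conc 25 uM, duplicate; actives retested as concentration series. DMSO = negative control/baseline.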

In experiment [3] the target is Androgen Receptor/SRC-1 Co-activator, AR (gene 367) (UniProt P10275). The experiment can be described thus: OT_AR_ARSRC1_0960: Odyssey Thera (OT) 16-hour HEK293T Protein-Complementation Assay for Androgen Receptor/SRC-1 Co-activator (AID 2283353).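 Also: actives raise the signal above DMSO so potency reflects increased AR and SRC-1 complex.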 A digest of the protocol:
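HEK293T cells stably expressing AR and SRC-1 fused to Venus YFP fragments, imaged 16 h after dosing. Nuclear/cytoplasmic fluorescence ratio at 488 nm from at least 400 cells per image; gain of signal relative to DMSO.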

Experiment [4] has as its target Estrogen receptor beta (Homo sapiens) (UniProt Q92731). The experiment can be described thus: OT_ER_ERbERb_0480: Odyssey Thera (OT) 8-hour HEK293T Protein-Complementation Assay for Estrogen Receptor-beta/-beta Homodimer (AID 2283357).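 Also: active means signal gain over DMSO baseline.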 In a few lines:
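Fluorescence intensity, nuclear for agonists and nuclear plus cytoplasmic for antagonists, was quantified by laser scanning cytometry versus vehicle after 8 h treatment. The cells were HEK293T stably carrying ER beta LBD fragment-complementation partners.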

Experiment [5] addresses human Peripheral-type Benzodiazepine Receptor (PBR), TSPO (gene 706) (UniProt P30536). Nature of the experiment: NVS_MP_hPBR: NovaScreen (NVS) Membrane Protein Assay for human Peripheral-type Benzodiazepine Receptor (PBR) (AID 2283331).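 Also: hits reduce radioligand binding relative to DMSO baseline.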 In a few lines: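 Radioligand displacement on human colonic cell membranes, 1 h incubation; bound radioactivity by filtration and scintillation counting. Primary screen in duplicate at 25 uM single concentration, actives followed up in concentration series; loss of binding versus DMSO.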

Experiment [6] deals with rat Peripheral-type Benzodiazepine Receptor (PBR), Tspo (gene 24230) (UniProt P16257). The experiment can be described thus: NVS_MP_rPBR: NovaScreen (NVS) Membrane Protein Assay for rat Peripheral-type Benzodiazepine Receptor (PBR) (AID 2283335). A digest of the protocol:
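Rat kidney membranes; radioligand binding with displacement, filter-based scintillation counting, 1 h incubation. Primary screen in duplicate at 25 uM, actives followed in concentration series; loss of binding vs DMSO.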

Experiment [7] deals with Retinoic acid receptor alpha (Homo sapiens) (UniProt P10276). Nature of the experiment: NVS_NR_hRARa_Agonist: NovaScreen (NVS) Nuclear Receptor Binding Assay for human Retinoic Acid Alpha Receptor Agonism (RAR) (AID 2283361). A digest of the protocol:
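Cell-free TR-FRET binding readout with extracted receptor protein, read 2 hours after dosing; gain-of-signal fitted relative to DMSO. Screened in duplicate at 25 uM, actives then run in concentration-response.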

Experiment [8] addresses T1, Estrogen receptor (Homo sapiens) + Estrogen receptor beta (Homo sapiens) (UniProt P03372+Q92731). Nature of the experiment: OT_ER_ERaERb_0480: Odyssey Thera (OT) 8-hour HEK293T Protein-Complementation Assay for Estrogen Receptor-alpha/-beta Heterodimer (AID 2283352). In a few lines:
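Fluorescence intensity readout from a protein-fragment complementation reporter in HEK293T; ER-alpha/ER-beta LBD heterodimer. Dosing 8 h. Gain-of-signal fit relative to DMSO negative control; laser scanning cytometry of whole-well cell population.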

Experiment [9] has as its target T1, Estrogen receptor (Homo sapiens) + Estrogen receptor beta (Homo sapiens). The experiment can be described thus: OT_ER_ERaERb_1440: Odyssey Thera (OT) 24-hour HEK293T Protein-Complementation Assay for Estrogen Receptor-alpha/-beta Homodimer (AID 2283356).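 Also: heteromer of ER alpha and ER beta binding domains; hits raise reporter fluorescence and both agonists and antagonists give an increase.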 A digest of the protocol:
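Readout: mean fluorescence intensity in nucleus (agonists) or nucleus plus cytoplasm (antagonists), read by laser scanning cytometer after 24 h compound exposure of HEK293T cells carrying ERα/ERβ LBD fragment-complementation constructs; DMSO baseline.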

The target of experiment [10] is rat Mineralocorticoid Receptor (MR), Nr3c2 (gene 25672) (UniProt P22199). The experiment can be described thus: NVS_NR_rMR: NovaScreen (NVS) Nuclear Receptor Binding Assay for rat Mineralocorticoid Receptor (MR) (AID 2283355). In a few lines: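 Cell-free radioligand binding to mineralocorticoid receptor from adrenalectomized rat brain supernatant, scintillation counting after 24 h. Primary screen in duplicate at 25 uM; actives retested in concentration series. Loss of specific binding versus DMSO.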

Experiment [11] addresses Retinoic acid receptor alpha (Homo sapiens) (UniProt P10276). Nature of the experiment: NVS_NR_hRAR_Antagonist: NovaScreen (NVS) Nuclear Receptor Binding Assay for human Retinoic Acid Alpha Receptor Antagonism (RAR) (AID 2283358). A digest of the protocol:
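Cell-free TR-FRET binding assay with extracted human RARalpha in antagonist mode, read 2 h after dosing. Loss of signal was fitted relative to DMSO; the primary screen used 25 uM in duplicate, with concentration series on follow-up.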

SMILES strings stand for the structures. Inconclusive results are not listed. Active and inactive are the calls of the source. The calls were made as follows: active = hit-call score of the fitted dose curve at least 0.9, where 1 is the maximum; inconclusive = response in the unintended direction; inactive = score below 0.9.

Sequence of chimpanzee Androgen Receptor (AR), AR (gene 747460) (O97775 whole entry, looked up): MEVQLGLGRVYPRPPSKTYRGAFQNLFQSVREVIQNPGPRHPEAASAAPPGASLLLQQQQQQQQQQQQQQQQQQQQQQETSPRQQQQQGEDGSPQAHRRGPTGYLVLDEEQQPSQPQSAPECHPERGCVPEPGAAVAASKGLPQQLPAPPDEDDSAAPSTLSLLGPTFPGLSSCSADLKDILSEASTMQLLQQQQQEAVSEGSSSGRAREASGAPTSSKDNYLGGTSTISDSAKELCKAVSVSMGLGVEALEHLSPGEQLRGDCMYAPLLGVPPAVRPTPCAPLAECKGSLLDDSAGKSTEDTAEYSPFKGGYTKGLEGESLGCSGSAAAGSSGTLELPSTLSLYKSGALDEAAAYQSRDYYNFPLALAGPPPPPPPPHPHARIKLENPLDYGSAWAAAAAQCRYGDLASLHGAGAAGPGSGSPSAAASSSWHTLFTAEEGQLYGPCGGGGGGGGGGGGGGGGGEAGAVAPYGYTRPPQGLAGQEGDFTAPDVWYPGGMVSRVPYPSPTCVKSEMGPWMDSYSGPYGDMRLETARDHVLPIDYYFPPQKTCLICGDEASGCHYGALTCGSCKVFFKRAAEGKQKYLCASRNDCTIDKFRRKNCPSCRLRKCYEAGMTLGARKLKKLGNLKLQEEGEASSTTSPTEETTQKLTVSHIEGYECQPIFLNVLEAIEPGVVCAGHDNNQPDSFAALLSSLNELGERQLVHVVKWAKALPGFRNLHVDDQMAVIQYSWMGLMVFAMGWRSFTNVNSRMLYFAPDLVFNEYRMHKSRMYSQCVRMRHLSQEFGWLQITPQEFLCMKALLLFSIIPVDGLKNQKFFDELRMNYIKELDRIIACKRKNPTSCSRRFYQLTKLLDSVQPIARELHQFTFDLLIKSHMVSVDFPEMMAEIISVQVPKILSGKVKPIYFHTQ
T1 sequence (P03372 whole entry, looked up, the tested form may be a part): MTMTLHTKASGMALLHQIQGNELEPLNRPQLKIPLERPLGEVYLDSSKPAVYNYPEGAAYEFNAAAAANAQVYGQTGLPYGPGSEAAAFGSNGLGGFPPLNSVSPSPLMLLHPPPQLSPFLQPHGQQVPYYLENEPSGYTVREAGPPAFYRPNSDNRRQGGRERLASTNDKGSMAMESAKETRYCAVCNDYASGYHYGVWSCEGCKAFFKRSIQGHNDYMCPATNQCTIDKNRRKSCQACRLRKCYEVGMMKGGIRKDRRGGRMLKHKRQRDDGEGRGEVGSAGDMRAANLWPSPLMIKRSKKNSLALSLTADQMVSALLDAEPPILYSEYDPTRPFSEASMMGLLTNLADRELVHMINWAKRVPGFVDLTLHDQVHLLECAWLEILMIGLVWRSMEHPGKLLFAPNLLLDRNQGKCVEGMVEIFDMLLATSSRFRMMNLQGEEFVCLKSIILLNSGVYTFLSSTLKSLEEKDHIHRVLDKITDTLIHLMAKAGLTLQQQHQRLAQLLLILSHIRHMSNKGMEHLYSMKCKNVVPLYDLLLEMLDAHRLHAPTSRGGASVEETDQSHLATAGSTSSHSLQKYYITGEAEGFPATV
T1 sequence (Q92731 whole entry, looked up, the tested form may be a part): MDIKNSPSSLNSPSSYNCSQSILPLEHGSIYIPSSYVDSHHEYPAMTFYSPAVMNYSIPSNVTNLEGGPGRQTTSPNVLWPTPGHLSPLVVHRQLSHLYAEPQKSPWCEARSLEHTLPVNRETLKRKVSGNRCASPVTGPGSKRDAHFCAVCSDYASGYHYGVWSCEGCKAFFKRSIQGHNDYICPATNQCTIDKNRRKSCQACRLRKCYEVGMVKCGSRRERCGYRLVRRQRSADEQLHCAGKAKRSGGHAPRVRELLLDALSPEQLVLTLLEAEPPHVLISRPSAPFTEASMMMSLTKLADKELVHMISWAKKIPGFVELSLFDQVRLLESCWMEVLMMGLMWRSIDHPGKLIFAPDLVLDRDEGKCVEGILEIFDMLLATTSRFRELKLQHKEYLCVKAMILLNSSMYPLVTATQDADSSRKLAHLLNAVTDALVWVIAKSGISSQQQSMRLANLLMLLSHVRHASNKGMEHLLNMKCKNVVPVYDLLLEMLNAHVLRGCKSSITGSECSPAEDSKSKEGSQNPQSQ
Sequence of Retinoic acid receptor alpha (Homo sapiens) (P10276 whole entry, looked up): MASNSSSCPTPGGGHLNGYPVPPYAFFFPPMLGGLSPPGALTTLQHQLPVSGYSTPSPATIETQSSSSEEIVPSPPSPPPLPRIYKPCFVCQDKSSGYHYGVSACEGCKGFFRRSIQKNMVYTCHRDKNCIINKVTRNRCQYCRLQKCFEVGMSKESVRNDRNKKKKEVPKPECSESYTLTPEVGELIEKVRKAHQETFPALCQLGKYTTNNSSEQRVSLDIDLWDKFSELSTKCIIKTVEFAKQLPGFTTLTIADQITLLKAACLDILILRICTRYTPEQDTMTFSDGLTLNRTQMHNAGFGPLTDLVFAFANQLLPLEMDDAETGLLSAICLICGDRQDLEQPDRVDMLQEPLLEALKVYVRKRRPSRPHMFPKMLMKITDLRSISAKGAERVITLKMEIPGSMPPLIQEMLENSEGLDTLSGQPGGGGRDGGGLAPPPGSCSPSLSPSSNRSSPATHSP
Sequence of human Peripheral-type Benzodiazepine Receptor (PBR), TSPO (gene 706) (P30536 whole entry, looked up): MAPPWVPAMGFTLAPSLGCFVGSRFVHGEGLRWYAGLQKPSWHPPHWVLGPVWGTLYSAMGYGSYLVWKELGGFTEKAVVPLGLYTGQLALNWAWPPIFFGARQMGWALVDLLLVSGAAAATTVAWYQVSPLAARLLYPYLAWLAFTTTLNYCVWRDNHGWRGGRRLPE
Sequence of rat Peripheral-type Benzodiazepine Receptor (PBR), Tspo (gene 24230) (P16257 whole entry, looked up): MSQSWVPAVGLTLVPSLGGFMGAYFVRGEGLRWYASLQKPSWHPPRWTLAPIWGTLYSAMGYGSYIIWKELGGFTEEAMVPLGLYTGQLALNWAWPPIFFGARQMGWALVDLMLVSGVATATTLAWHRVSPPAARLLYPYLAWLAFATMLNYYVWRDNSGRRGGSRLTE
Sequence of Estrogen receptor beta (Homo sapiens) (Q92731 whole entry, looked up, the tested form may be a part): as the sequence (Q92731 whole entry, looked up, the tested form may be a part) above
Sequence of Androgen Receptor/SRC-1 Co-activator, AR (gene 367) (P10275 whole entry, looked up, the tested form may be a part): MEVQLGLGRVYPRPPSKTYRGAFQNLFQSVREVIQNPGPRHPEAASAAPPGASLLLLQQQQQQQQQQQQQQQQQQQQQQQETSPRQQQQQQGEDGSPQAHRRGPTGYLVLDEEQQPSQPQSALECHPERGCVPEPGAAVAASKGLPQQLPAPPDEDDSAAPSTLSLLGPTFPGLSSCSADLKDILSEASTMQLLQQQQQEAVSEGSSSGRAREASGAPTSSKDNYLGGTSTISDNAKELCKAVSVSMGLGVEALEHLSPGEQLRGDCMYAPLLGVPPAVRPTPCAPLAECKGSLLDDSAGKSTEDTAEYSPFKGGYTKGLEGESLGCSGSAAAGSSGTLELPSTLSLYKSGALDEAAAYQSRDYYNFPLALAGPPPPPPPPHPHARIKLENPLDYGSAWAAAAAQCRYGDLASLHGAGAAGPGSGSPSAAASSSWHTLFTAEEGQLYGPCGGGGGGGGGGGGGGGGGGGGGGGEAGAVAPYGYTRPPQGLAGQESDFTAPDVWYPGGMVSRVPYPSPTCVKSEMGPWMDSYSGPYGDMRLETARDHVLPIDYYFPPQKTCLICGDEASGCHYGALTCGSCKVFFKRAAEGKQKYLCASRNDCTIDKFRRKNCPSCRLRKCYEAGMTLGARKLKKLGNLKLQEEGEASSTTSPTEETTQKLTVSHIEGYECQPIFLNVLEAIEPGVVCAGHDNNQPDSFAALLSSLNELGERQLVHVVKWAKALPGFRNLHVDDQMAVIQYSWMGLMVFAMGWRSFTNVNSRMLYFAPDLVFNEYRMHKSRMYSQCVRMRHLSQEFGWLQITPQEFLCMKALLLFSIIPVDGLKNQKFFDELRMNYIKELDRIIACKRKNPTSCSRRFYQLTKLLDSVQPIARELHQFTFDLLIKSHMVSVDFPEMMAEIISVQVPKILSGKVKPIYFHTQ
Sequence of rat Thyrotropin Releasing Hormone Receptor (TRH), Trhr (gene 25570) (Q01717 whole entry, looked up): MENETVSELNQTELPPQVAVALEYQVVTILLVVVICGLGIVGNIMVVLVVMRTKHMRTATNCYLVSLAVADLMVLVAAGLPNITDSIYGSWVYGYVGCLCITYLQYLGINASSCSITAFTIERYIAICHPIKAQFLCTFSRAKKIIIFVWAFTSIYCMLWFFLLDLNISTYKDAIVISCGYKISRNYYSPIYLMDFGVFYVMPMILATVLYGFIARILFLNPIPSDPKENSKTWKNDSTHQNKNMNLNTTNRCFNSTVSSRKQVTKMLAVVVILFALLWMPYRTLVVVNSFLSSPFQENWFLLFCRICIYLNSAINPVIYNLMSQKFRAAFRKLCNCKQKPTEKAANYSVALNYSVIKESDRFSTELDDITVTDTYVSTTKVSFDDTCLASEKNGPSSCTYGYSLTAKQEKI

For `CCOC(=O)c1ccc(N)cc1`, the call in [1] was inactive. On to `CC(=O)O[C@H]1C[C@@H]2CC[C@@]1(C)C2(C)C`, for which the molecule was called inactive in experiment [2], in experiment [3] and in experiment [4]. As for `Cc1cc(=O)oc2cc(N(C)C)ccc12`, the half-maximal activity concentration (AC50) (usually the midpoint of the concentration-response curve, whichever way the signal moves) is 6.09 µM (active) in experiment [5], 25 µM (active) in experiment [6], 6.8 µM (active) in [1] and 14.6 µM (active) in experiment [7]. As for `CCc1cc(C(C)(C)C)c(O)c(C(C)(C)C)c1`, in [1], the molecule was called inactive. Still for that read-out and setting: under `Nc1ccccc1[N+](=O)[O-]` stands “inactive”.

For the molecule `CC(C)CCCCCCc1ccc(OCCOCCO)cc1`, the AC50 in experiment [8] is 33.8 µM (active); in experiment [9], 36.5 µM (active). Turning to `CC(=O)CC(=O)Nc1ccccc1`, in [10], the molecule was classed as inactive. With `CCCCCCCCc1ccc(S(=O)(=O)O)cc1`, the AC50 in [11] was 16.8 µM (active).

For the origin of these results see PubChem BioAssay (EPA / NIEHS).
